From the supplement of paper PMC11732987, “Enantioselective OTUD7B fragment discovery through chemoproteomics screening and high-throughput optimisation” (Communications Chemistry, 2025)

What was measured:
Experiment in all cases: log2 ratio of Biotin-Ahx-Ub-VS probe labelling (fragment/DMSO); higher = less target engagement (more negative = stronger competition), active = hit call of the paper (q ≤ 0.05, log2 ratio ≤ -1)
Settings in all cases: compound concentration: 200 uM; treatment time: 3 h
USP19 = target: T1, USP19 (UniProt O94966)
T1 sequence (whole entry): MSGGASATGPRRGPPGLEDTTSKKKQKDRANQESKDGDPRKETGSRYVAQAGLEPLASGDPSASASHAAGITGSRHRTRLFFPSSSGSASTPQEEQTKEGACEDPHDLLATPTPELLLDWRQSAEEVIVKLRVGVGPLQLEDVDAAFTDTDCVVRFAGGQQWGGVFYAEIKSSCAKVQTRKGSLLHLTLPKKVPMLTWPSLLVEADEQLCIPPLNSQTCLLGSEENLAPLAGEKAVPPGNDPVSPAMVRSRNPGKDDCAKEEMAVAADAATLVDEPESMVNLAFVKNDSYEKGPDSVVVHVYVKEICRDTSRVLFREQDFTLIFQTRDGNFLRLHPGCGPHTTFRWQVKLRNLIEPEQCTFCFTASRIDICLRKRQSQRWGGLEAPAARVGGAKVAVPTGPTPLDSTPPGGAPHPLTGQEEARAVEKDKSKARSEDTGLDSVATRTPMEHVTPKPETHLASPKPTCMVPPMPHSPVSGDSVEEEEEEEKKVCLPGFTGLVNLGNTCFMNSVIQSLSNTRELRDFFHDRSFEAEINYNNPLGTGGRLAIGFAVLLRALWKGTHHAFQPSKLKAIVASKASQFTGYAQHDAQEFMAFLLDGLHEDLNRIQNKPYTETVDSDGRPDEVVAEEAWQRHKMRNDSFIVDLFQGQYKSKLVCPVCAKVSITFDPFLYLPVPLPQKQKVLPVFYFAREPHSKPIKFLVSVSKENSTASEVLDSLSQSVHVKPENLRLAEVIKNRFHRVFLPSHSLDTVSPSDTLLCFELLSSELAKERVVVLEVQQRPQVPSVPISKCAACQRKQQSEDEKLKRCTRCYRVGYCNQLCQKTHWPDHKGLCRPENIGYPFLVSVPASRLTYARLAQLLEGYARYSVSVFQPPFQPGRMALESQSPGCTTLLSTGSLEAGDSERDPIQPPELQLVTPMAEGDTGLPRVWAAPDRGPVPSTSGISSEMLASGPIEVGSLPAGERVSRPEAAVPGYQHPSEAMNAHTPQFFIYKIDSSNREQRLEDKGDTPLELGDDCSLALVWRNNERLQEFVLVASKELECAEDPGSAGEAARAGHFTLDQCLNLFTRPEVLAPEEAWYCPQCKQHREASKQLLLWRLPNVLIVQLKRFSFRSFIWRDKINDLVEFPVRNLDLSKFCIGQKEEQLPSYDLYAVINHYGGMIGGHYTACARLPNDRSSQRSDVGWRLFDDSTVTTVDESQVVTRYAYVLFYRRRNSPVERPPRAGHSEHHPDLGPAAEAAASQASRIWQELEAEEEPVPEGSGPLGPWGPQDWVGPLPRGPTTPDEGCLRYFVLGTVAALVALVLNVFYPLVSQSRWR
In short: (§1)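 Labelled DUBs were enriched with NeutrAvidin, digested with LysC and trypsin, and run by diaPASEF LC-MS/MS. The labelling used Biotin-Ahx-Ub-VS at 0.5 µM final for 1 h on HEK293T lysate (495 µg per sample) previously treated in triplicate with fragment at 200 µM or vehicle for 3 h. Values are average log2 fragment/vehicle ratios by unpaired t-test on global-median-normalised Spectronaut quantities of proteins with ≥2 unique peptides.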

USP22 = target: T2, USP22 (UniProt Q9UPT9)
T2 sequence (whole entry): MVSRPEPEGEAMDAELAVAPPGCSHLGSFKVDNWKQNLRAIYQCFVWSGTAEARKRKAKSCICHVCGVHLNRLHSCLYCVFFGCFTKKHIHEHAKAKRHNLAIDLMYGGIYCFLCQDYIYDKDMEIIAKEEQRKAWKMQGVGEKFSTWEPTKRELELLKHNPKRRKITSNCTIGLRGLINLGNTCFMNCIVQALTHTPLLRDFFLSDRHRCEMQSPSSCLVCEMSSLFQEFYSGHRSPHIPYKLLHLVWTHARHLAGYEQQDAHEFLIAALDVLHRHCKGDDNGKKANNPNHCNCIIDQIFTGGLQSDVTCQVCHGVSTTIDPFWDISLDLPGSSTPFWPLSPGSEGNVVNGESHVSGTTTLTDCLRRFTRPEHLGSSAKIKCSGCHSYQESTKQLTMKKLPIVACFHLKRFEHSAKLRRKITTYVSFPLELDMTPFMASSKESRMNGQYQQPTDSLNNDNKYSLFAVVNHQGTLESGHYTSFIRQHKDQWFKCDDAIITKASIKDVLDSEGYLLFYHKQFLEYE
In short: as §1

USP24 = USP24 (UniProt Q9UPU5)
Sequence of USP24 (Q9UPU5 whole entry): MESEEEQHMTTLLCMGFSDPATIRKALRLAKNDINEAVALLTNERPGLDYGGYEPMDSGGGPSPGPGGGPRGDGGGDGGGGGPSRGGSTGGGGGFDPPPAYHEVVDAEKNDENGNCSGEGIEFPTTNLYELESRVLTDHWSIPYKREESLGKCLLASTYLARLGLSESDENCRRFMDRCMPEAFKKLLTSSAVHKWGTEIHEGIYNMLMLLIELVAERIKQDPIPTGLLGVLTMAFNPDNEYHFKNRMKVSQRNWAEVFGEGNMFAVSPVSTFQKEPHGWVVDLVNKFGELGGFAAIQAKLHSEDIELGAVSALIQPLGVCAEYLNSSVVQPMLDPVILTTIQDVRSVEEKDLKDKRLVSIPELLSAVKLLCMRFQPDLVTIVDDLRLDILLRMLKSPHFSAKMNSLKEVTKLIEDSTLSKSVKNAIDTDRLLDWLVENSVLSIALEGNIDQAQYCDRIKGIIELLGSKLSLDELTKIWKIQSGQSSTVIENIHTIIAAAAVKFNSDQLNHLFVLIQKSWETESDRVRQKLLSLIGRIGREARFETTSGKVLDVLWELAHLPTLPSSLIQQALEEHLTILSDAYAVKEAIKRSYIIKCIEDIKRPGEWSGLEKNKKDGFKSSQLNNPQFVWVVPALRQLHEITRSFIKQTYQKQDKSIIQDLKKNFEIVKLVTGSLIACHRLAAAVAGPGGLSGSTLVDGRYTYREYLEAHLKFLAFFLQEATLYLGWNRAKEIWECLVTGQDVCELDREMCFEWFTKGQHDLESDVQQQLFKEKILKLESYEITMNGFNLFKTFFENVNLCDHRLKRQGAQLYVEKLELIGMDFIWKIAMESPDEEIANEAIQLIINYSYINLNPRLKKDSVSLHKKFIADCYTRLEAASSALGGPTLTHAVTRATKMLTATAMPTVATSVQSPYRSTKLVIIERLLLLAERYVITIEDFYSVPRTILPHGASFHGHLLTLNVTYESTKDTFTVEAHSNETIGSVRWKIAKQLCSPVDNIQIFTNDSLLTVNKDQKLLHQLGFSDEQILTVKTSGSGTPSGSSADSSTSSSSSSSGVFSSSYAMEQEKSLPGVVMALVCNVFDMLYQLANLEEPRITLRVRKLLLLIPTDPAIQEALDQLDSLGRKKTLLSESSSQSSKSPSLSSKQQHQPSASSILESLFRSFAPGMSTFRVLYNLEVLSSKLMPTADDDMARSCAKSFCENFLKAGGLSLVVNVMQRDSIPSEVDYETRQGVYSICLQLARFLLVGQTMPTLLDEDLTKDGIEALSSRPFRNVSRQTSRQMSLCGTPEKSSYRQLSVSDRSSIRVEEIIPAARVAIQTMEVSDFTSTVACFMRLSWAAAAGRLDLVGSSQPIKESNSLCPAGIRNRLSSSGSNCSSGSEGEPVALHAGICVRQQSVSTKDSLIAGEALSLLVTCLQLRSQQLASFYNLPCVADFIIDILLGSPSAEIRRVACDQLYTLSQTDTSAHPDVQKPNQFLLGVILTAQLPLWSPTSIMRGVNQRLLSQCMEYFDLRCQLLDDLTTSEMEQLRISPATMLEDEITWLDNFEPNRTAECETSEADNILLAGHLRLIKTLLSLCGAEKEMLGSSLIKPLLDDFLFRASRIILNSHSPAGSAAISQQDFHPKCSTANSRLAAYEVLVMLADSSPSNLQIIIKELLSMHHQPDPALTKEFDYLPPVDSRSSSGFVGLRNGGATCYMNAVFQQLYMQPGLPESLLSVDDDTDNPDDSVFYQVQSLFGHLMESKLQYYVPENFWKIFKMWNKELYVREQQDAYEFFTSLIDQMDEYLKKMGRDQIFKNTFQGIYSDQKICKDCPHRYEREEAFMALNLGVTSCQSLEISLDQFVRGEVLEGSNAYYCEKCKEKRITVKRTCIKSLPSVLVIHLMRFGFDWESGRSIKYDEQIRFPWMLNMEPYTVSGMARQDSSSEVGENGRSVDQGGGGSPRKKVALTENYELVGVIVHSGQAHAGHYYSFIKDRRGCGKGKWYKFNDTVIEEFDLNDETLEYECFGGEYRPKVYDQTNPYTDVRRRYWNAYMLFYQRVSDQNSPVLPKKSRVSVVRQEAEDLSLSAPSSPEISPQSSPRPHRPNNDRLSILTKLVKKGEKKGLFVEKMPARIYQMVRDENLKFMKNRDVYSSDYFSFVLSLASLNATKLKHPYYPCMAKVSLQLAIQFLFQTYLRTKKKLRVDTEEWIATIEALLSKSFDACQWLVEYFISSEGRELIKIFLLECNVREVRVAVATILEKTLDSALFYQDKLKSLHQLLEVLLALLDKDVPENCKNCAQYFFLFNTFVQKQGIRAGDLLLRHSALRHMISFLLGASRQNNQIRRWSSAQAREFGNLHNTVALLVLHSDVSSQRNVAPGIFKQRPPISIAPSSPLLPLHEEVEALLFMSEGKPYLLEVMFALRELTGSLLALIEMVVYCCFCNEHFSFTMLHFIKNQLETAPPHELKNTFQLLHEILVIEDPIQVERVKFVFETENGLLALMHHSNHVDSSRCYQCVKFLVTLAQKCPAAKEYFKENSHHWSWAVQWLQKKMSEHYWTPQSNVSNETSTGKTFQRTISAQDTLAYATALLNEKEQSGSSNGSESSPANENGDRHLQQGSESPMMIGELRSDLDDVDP
In short: as §1

USP25 = target: T3, USP25 (UniProt Q9UHP3)
T3 sequence (whole entry): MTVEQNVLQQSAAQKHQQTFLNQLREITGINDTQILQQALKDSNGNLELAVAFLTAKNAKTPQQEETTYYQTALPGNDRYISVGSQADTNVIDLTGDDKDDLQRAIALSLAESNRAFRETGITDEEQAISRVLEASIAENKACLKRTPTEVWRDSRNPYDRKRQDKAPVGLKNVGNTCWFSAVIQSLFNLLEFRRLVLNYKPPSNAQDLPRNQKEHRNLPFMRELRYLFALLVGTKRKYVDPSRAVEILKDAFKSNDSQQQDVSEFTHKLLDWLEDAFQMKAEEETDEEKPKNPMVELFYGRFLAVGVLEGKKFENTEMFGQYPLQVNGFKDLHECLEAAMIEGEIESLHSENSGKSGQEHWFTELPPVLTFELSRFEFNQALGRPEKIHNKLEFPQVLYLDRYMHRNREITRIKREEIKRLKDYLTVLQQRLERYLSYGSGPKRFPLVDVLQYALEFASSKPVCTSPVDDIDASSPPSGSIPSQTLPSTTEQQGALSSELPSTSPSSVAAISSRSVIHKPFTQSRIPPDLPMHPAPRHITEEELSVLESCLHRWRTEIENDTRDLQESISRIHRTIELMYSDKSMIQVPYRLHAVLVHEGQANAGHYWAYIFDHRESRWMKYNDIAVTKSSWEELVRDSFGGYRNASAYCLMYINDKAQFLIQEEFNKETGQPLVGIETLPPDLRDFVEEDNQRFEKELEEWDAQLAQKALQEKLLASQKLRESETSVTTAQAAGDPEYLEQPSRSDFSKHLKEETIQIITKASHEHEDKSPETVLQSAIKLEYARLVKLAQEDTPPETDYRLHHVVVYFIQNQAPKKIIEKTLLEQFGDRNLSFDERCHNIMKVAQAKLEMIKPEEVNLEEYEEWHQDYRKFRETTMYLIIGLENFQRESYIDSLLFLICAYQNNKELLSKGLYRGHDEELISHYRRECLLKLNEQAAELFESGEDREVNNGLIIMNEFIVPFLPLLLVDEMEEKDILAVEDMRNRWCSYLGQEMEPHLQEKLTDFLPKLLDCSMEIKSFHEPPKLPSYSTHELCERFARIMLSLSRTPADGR
In short: as §1

USP28 = target: T4, USP28 (UniProt Q96RU2)
T4 sequence (whole entry): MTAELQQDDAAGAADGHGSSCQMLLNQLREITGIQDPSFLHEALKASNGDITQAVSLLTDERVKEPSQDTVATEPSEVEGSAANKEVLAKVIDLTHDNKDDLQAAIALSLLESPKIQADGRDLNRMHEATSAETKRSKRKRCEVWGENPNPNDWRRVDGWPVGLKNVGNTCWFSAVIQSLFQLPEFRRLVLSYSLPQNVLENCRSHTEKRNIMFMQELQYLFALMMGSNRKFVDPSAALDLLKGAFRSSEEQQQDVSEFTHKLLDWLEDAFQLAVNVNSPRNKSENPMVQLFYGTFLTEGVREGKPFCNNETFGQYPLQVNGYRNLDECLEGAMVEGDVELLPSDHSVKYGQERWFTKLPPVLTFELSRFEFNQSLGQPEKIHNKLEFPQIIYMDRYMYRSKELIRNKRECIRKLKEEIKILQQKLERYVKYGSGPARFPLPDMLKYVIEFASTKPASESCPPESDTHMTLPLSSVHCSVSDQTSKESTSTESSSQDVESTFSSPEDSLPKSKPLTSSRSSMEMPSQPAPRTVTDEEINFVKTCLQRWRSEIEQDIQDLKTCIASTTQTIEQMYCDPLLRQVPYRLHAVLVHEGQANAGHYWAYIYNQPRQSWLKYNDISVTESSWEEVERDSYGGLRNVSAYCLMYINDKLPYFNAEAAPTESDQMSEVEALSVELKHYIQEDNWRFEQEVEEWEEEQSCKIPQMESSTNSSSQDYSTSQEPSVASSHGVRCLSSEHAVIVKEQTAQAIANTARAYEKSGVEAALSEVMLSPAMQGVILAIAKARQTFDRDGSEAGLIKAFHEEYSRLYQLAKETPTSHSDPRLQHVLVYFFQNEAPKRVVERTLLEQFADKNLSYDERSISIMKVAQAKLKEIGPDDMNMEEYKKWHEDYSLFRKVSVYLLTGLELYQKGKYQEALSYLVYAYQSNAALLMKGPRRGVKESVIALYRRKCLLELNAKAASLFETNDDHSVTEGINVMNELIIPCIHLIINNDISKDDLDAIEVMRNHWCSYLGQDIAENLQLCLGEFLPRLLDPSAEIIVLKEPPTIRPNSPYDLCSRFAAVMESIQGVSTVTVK
In short: as §1

Measured: log2 ratio of Biotin-Ahx-Ub-VS probe labelling

Cc1cccc(N2CCC(NC(=O)CCl)C2=O)c1 (stereo not given)
inactive: USP19 -0.0964 | USP22 0.199 | USP24 -0.149 | USP25 -0.421 | USP28 -0.475
